ATXN viability: cell viability loss in ATXN counter-screen; Potency, µM (doses to about 56.7 µM), actives largely listed as cytotoxic; hit rate 0.49% among 400,000; S2 cells (HEK-293 line with an ATXN2-luciferase reporter) viability, CellTiter-Fluor protease fluorescence, 24 h; note: nearly all actives have a fitted effect of over 40% in size
DT40 TDP1 CPT: growth inhibition of DT40 Tdp1-/-;hTDP1 cells with camptothecin (screen for TDP1 inhibitors) | chicken DT40 Tdp1-/-;hTDP1 cells + 20 nM CPT, ATP luminescence, 48 h | Potency, µM (doses to about 46.2 µM), for inactives: at the highest dose activity change, negative = growth inhibition, actives largely listed as inhibitors | AID 686979 | hit rate 12% among 420,000; note: % is set by controls: 0 for no effect and ±100 for the full control effect; nearly all actives have a fitted effect of over 55% in size
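Chicken DT40 Tdp1-/- cells complemented with human TDP1, 400 cells/well, exposed to compounds plus 20 nM camptothecin for at least 48 h at 37 C; viability read as ATP content by CellTiter-Glo luminescence.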
TGFb inhibitor: blocks TGF-b signaling; AID 588855; HepG2 CAGA-GFP TGF-b/SMAD3 reporter, GFP fluorescence, 18 h; TGF-beta stimulated, 500 pg/mL final; Potency, µM (titrated, usually from 46.1 µM), inactives show at the highest dose activity, negative = inhibition, usual class: inhibitors; hit rate 1.2% among 410,000; note: % is set by controls: 0 for no effect and ±100 for the full control effect; nearly all actives have a fitted effect of over 65% in size
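TGF-beta reporter screen: HEPG2 CAGA-GFP, 1% FBS, 500 pg/mL TGF-beta final, 18 h; per-cell GFP summed per well; curves fitted and categorized by class.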
ATXN2 expr inh: inhibitors of ATXN2 expression. HEK-293 ATXN2-luciferase reporter, luminescence, 24 h. Potency, µM (highest dose often 57 µM), inactives show at the top dose activity change, negative = inhibition, actives largely listed as inhibitors. hit rate 0.72% among 360,000. AID 1745845; note: % is set by controls: 0 for no effect and ±100 for the full control effect; nearly all actives have a fitted effect of over 55% in size
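qHTS (up to 57 uM final) was run with 24 h compound exposure of reporter cells at 37 °C. Each well was multiplexed: SteadyGlo luminescence measured ATXN2-luciferase expression after a fluorogenic Gly-Phe-AFC viability readout (25 uM final).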
HepG2 viability: HepG2 cytotoxicity, counter-screen for TGF-b inhibitors; AID 588856; HepG2 CAGA-GFP viability, ATP luminescence, 18 h; Potency, µM (doses to about 46.1 µM), without a hit: at the highest dose activity change, negative = cytotoxicity, hits mostly cytotoxic; hit rate 0.76% among 410,000
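CellTiter-Glo luminescence gave cytotoxicity after 18 hours at 37 degrees C. The cells were HepG2 CAGA-GFP in 1% FBS DMEM, stimulated with 500 pg/mL TGF-beta after compound addition. %Activity was normalised to no-cell wells (complete cell-killing) and DMSO (no toxicity), and curves were fitted and classified.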
TDP1 cell noCPT: qHTS for Inhibitors of human tyrosyl-DNA phosphodiesterase 1 (TDP1): qHTS in cells in absence of CPT | hit rate 15% among 420,000 | DT40 Tdp1-/- hTDP1 cells, no CPT, ATP luminescence, 48 h | AID 686978, 2013 | Potency, µM (titrated, usually from 46.2 µM), inactives show at the top dose activity change, negative = growth inhibition, usual class: inhibitors; note: % is set by controls: 0 for no effect and ±100 for the full control effect; nearly all actives have a fitted effect of over 55% in size
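Growth of hTDP1-complemented DT40 Tdp1-knockout cells is measured by ATP luminescence after at least 48 hr compound exposure at 37 °C, with DMSO substituting for the 20 nM CPT used in the parallel screen.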
* marks the source's active call; other numbers are inactive results; i = inactive; u = inconclusive; x = no result shown. A selection: hits, their analogues and other compounds. The true share with any hit is near 17%. Calls come from the whole dose curve; as a rule, active = well fitted curve in the direction sought with a large enough effect; inconclusive = small, poorly fitted or top-dose-only effect, or another doubt; inactive = no such curve, though single readings can be large; an effect the other way counts as inactive or inconclusive. Potency is the fitted concentration of half-maximal effect.

SMILES | ATXN viability | DT40 TDP1 CPT | TGFb inhibitor | ATXN2 expr inh | HepG2 viability | TDP1 cell noCPT
Cc1ccc2onc(CC(=O)N3CCN(c4ccccc4)CC3)c2c1 | i | -43% | -16% | 14% | -15% | u
Cc1ccc(-c2nnc(Nc3ccc(C(N)=O)cc3)c3ccccc23)cc1S(=O)(=O)N1CCCCC1 | i | u | -7% | 10% | -14% | u
NC(=O)C1(N2CCCCC2)CCN(C2CC(=O)N(Cc3cccs3)C2=O)CC1 (centres undefined) | i | 17% | -6% | 2% | 0% | -4%
Cc1ccc(NS(=O)(=O)c2ccc(C(=O)N3CCN(c4ccccn4)CC3)cc2)cc1 | i | 13µM* | 7% | -7% | 7% | 12µM*
COC(=O)c1sccc1S(=O)(=O)N(CC(=O)Nc1c(C)cccc1C)c1ccc(C)c(C)c1 | u | 16µM* | -30% | -10% | -16% | -74%
Cc1cnc(CNc2ncncc2-c2cccc(C#N)c2)cn1 | x | -6% | x | x | x | 0%
Nc1nnc(SCC(=O)Nc2cccc(S(=O)(=O)N3CCOCC3)c2)s1 | u | -8% | u | -3% | -20% | -6%
COc1ccc(-c2noc(-c3ccccc3C(=O)NCc3ccco3)n2)cc1OC | i | u | -8% | 5% | -1% | 15µM*
CCCCCN(C(=O)CCC(=O)OCC(=O)c1ccc(C(C)CC)cc1)c1c(N)n(CCCC)c(=O)[nH]c1=O (centres undefined) | i | u | -6% | -15% | -26% | u
CC[C@@H](C)[C@@H](C(=O)N1CCN(C(=O)OC(C)(C)C)CC1)n1cc(CCCCNC(=O)OC(C)(C)C)nn1 | u | 13µM* | -8% | u | -5% | 13µM*
CCOc1ccc(C)cc1S(=O)(=O)n1ccc(C)n1 | i | -6% | 16% | 8% | 2% | u
NC(=O)c1ccc(NC(=O)CNC(c2ccccc2)c2ccccc2)cc1 | x | 4% | 2% | 7% | 23% | 3%
CCCC1C(=O)Nc2ccccc2N1C(=O)c1ccc(C(C)(C)C)cc1 (centres undefined) | i | u | u | -14% | -89% | 21µM*
O=S(=O)(O)c1cc(Cl)cc(N=Nc2ccc(O)cc2O)c1O | u | -11% | -19% | u | -1% | u
Cc1c([N+](=O)[O-])cc(C(=O)Nc2ccc(Cc3ccncc3)cc2)cc1[N+](=O)[O-] | i | -12% | -29% | u | -29% | -18%
COc1cc(NC(=O)N2CCC3(CC2)Nc2cc(F)ccc2-n2cccc23)cc(OC)c1OC | x | 16µM* | u | x | -18% | 26µM*
O=C(C[n+]1cccc(Br)c1)c1ccc(F)cc1 | x | -4% | 0% | x | 10% | 0%
NS(=O)(=O)c1ccc(CCNCc2ccccc2OCc2ccc(Cl)cc2)cc1 | i | 23µM* | u | u | -91% | u
CCOC(=O)c1c(NC(=O)CN2C(=O)NC(C)(c3ccccc3)C2=O)sc(C)c1C (centres undefined) | i | u | u | -22% | 13% | u
O=C(Nc1ccc(Cl)cc1)c1cc(S(=O)(=O)N2CCCc3ccccc32)ccc1F | x | 16µM* | u | x | -27% | 15µM*
O=C(N/N=C/C(Br)=C/c1ccccc1)c1cccs1 | i | 16µM* | 9% | 95% | 1% | 18µM*
CC(C)C[C@@H](CN(C)N=O)N(C[C@H](Cc1ccccc1)N(CCc1ccccc1)N=O)N=O | i | u | -1% | -8% | -18% | 18µM*
COc1ccc(NC(=O)CN(C)C(=O)c2ccc(N3CCCCC3)c([N+](=O)[O-])c2)cc1 | i | u | 0% | -5% | -9% | 15µM*
CN(C)C(=O)c1cccc(-c2cccc(-c3nc(C(=O)NCc4ccccc4)cc4c3[C@@H](CCO)N(S(=O)C(C)(C)C)C4)c2)c1 (some centres undefined) | x | 18µM* | 6% | -29% | -3% | 15µM*
CC(=O)c1ccccc1C(=O)N1CCCC(C(=O)c2ccc(C(F)(F)F)cc2)C1 (centres undefined) | i | 23µM* | u | 4% | -7% | 23µM*
SMILES | ATXN viability | DT40 TDP1 CPT | TGFb inhibitor | ATXN2 expr inh | HepG2 viability | TDP1 cell noCPT
Cn1c(SCC(N)=O)nnc1-c1ccc(C(C)(C)C)cc1 | i | -19% | 2% | -4% | -1% | -1%
COC(=O)Cn1c(CN2CCN(c3ccc(F)cc3)CC2)nc2c1c(=O)n(C)c(=O)n2C | i | 2.3µM* | -21% | -4% | -9% | 1.8µM*
CC(C)(C)c1ccc(-c2noc(-c3ccc4c(c3)CCO4)n2)cc1 | i | 1% | -19% | 18% | -38% | u
COc1ccc([C@H]2CC(=O)C[C@@H](CCn3cc(C(C)C)nn3)O2)cc1 | i | -8% | x | -1% | x | 0%
O=c1cc(C(F)(F)F)nc(-c2ccccc2OC(F)(F)F)[nH]1 | i | -1% | 2% | x | 1% | -4%
Cc1c(NC(=O)C(C)OC(=O)/C=C/c2ccc(OC(F)F)cc2)c(=O)n(-c2ccccc2)n1C (centres undefined) | i | -2% | -1% | -3% | -9% | -4%
Cc1cc(C)cc(NC(=O)Nc2ccccc2N2CCCCC2)c1 | x | u | -24% | -5% | 0% | 16µM*
CN(CC(=O)Nc1ccccc1Cl)CC(=O)Nc1sc2c(c1C(N)=O)CCC2 | u | 26µM* | u | -8% | -25% | 18µM*
COc1cc(NC(=S)N2CCC(C(O)(c3ccccc3)c3ccccc3)CC2)cc(OC)c1 | u | u | u | x | 6% | u
CCOc1cc(C2c3c(oc4cc(C)c(Cl)cc4c3=O)C(=O)N2Cc2ccco2)ccc1O (centres undefined) | u | 18µM* | -6% | -19% | 5% | 16µM*
O=c1c(O)cc(C2Oc3cc(O)cc(O)c3CC2O)cc2c(C3Oc4cc(O)cc(O)c4CC3O)cc(O)c(O)c12 (centres undefined) | x | 4.6µM* | x | x | x | 3.3µM*
O=S(=O)(NCc1ccccn1)c1cc(OCC(F)(F)F)ccc1OCC(F)(F)F | i | -7% | -12% | -23% | -8% | -22%
COc1ccc(C(=O)N2CCN(c3nc(C4CC4)nc4sc(C)c(C)c34)CC2)cc1 | i | u | u | u | -3% | 21µM*
CC(C)(C)CC(C)(C)NC(=S)N1CCN(Cc2ccc3c(c2)OCO3)CC1 | i | -22% | 6% | x | 2% | -1%
O=C(NCC(=O)N1CCN(C/C=C/c2ccccc2)CC1)c1ccc(Br)cc1 | i | 16µM* | -23% | u | -37% | 8.2µM*
CC1CC(C)CN(c2ncc3c(n2)CC(c2ccc(Cl)cc2)CC3=O)C1 (centres undefined) | i | u | 18% | 1% | -3% | 8.2µM*
